Drawing on PubChem BioAssay AID624040 (The Scripps Research Institute Molecular Screening Center, 2012), this text covers inhibition for 32 compounds.

In all, about 360,000 compounds went through this assay and about 2,100 (0.58%) were called active. Many of the other results were omitted from the sample, so actives are more common in it than they were. A number with no mark means an inactive call.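 How the source made its calls: active means inhibition above a per-plate cutoff, the mean of that plate's test compounds plus 3 SD (cut at about 27% in these data); inactive means the rest.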

For this assay, the target named is Muscarinic acetylcholine receptor M5 (Homo sapiens) (UniProt P08912). Nature of the assay: CHRM5 blockers of acetylcholine calcium response – CHO cells, Fluo-8 calcium fluorescence, primary screen (AID 624040).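 Further: 0% = acetylcholine EC80 with DMSO and 100% = DMSO without agonist.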 The note with it: CHO-hM5 cells, ACh EC80, at 3 µM, active compounds read high.
Sequence of Muscarinic acetylcholine receptor M5 (Homo sapiens) (P08912 whole entry, looked up): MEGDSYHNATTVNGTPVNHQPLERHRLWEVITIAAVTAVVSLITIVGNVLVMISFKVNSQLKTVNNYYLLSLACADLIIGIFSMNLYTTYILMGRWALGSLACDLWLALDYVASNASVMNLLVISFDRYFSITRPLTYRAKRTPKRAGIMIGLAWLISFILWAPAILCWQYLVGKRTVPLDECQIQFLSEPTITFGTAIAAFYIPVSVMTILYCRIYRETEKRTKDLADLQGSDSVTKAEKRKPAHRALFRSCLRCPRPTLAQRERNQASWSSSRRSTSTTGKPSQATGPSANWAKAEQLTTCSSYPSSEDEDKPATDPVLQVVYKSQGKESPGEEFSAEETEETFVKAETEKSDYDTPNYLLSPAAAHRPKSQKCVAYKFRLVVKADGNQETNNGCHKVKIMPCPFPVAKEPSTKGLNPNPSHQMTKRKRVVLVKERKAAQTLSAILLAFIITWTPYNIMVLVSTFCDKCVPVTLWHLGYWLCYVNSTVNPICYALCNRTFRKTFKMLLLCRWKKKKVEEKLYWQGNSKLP
In the case of `COc1cccc(CNC(=O)CCC2CCCN(C(=O)c3ccc(F)c(Cl)c3)C2)c1` (configuration not stated), the inhibition was -0.63%.

With `O=C(Nc1ccc(Cl)cn1)c1cnn2cccnc12`, the inhibition was -6.64%.

For `NC(=O)C1CCN(C(=O)c2ccc(F)c(S(=O)(=O)N3CCOCC3)c2)CC1`, the inhibition was 13.8%.

On to `CCN1CCN(C(=O)/C=C\C(=O)O)CC1`, for which the inhibition is 2.54%.

On to `O=C(NCC(=O)N1CCC2(CC1)NCCc1[nH]cnc12)c1ccc(Br)cc1`, for which the inhibition is -15.5%.

For `CCC(C(=O)OCCN(CC)CC)c1ccccc1` (configuration not stated), the inhibition is 67.6% (active).

For `CCC(C(=O)NC1CCCC1)N(C(=O)c1snc(C(N)=O)c1N)c1ccc2c(c1)OCCO2` (configuration not stated), the inhibition was -5.82%.

As to `O=C(/C=C(O)/C=C/c1ccc(O)cc1)/C=C/c1ccc(O)cc1`, the inhibition is 54.8% (active).

Take `COc1cc(OC)c(OC)cc1CN1CCN(C(=O)c2cccc3ccccc23)CC1`: the inhibition is 4.24%.

For `O=S(=O)(NCCc1ccc(Cl)cc1)c1cccs1`, the inhibition is 2.77%.

Turning to `CC(=O)c1c(N2CCOCC2)nc(=S)n(Cc2ccccc2)c1C`, the inhibition was 10%.

With `O=C(O)c1n[nH]nc1-c1ccccc1`, the inhibition was -3.66%.

In the case of `O=C(NCc1cccnc1)c1nc(-c2cccs2)no1`, the inhibition is 5.2%.

With `Cc1c(C)c(C)c(S(=O)(=O)N2CCC3(CC2)OCCO3)c(C)c1C`, the inhibition is 5.79%.

For the compound `COC(=O)[C@@]12C[C@@H](CC(=O)N3CCCCC3)C(=O)N(Cc3ccc4c(c3)OCO4)C1=CCC(C)(C)C2`, the inhibition was -4.41%.

On to `CC(C[N+](C)(C)C)OC(N)=O` (configuration not stated), for which the inhibition was 74.8% (active).

In the case of `Cc1onc(-c2ccccc2)c1-c1nnc(COC(=O)c2ccc(N(C)C)cc2)o1`, the inhibition was 66.8% (active).

As for `O=C(COc1ncnc2ccccc12)NC(=O)NCc1ccccc1`, the inhibition was 6.01%.

Take `C[C@@H]1CC[C@@]2(OC1)O[C@H]1C[C@H]3[C@@H]4CC=C5C[C@@H](O)[C@H](O)C[C@]5(C)C4CC[C@]3(C)[C@H]1[C@@H]2C` (some centres not stated): the inhibition was -3.19%.

With `CC(=O)c1ccc(S(=O)(=O)N(C)CCCC(=O)N(C)Cc2ccccc2F)cc1`, the inhibition is -0.62%.

Turning to `c1cc(-n2cnnn2)ccc1NC1=NCCC1`, the inhibition is -8.17%.

As to `CCCc1cc(=O)[nH]c2nnc(SCC(=O)Nc3nnc(SCC)s3)n12`, the inhibition is 6.93%.

Regarding `COc1ccc(C(=O)NC2CC2)cc1OC1CCN(C/C=C/c2ccccc2)CC1`, the inhibition was 3.15%.

`CC(=O)OCC(COC(C)=O)OC(C)=O`: the inhibition is -2.99%.

Regarding `CCN1CCN(C(=O)Cn2nc(C)n3c(cc4c(OC)cccc43)c2=O)CC1`, the inhibition was 2.41%.

As to `COc1ccccc1NC(=S)N1CCC(NC(=O)C23CC4CC(CC(C4)C2)C3)CC1`, the inhibition was 6.64%.

On to `CCOc1ccc(C(C)=O)cc1CSc1nnc(-c2ccncc2)n1CCOC`, for which the inhibition is 12%.

On to `CN(C)c1ccc(/C=C2\NC(=S)N(Cc3ccccc3)C2=O)cc1`, for which the inhibition was 52.7% (active).

With `C[C@@H](CN1CCC[C@H]1CN1C(N)=NC[C@@H]1Cc1ccccc1)N1C[C@@H](Cc2ccccc2)N(CCCC2CCCC2)C1=N`, the inhibition was 28.9% (active).

For `O=C(Cc1ccc(Cl)cc1)NC(=S)Nc1ccccc1O`, the inhibition was 64.5% (active).

For the compound `O=C(NCCN1CCN(C(=O)c2cccc([N+](=O)[O-])c2)CC1)C(=O)NCc1ccc(Cl)cc1`, the inhibition is 10.1%.

`O=C(Cc1ccc(Cl)c(Cl)c1)Nc1ccc(SC(F)F)cc1`: the inhibition was 33.6% (active).
